Calls of active or inactive are those of the source.
Assays:
[1] = A549 cell viability effects, profiling panel, calcein-AM fluorescence, 48 h, basal (AID 1162); details: higher = more signal
[2] = adipocyte viability effects, profiling panel, cell-based, 3T3-L1 adipocytes, calcein-AM fluorescence, 48 h, basal (AID 1163); details: 3T3-L1 adipocytes viability, higher = more signal
[3] = HepG2 cell viability effects, profiling panel, calcein-AM fluorescence, 48 h, basal (AID 1164); details: higher = more signal
[4] = MM1S cell viability effects, profiling panel, calcein-AM fluorescence, 48 h, basal (AID 1165); details: higher = more signal;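 note: viability of MM1S multiple myeloma cells under basal unstimulated conditions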
[5] = basal RPMI8226 viability, no added stimulus, profiling panel, cell-based, calcein-AM fluorescence, 48 h, PK04 Diversity Set (AID 1166); details: RPMI8226 myeloma viability, higher = more signal;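 note: cells grown under basal conditions without added stimulus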
[6] = basal HepG2 mitochondrial membrane potential changes, profiling panel, cell-based, JC-1 fluorescence, 24 h, 100 nL compound (AID 1167); details: higher = more signal
[7] = basal 3T3-L1 adipocyte mitochondrial potential changes, profiling panel, cell-based, JC-1 fluorescence, 3T3-L1 adipocytes, 24 h, 100 nL compound (AID 1168); details: JC-1 mitochondrial fluorescence, higher = more signal, called active from +8 up or from −8 down
[8] = basal RPMI8226 mitochondrial membrane potential changes, profiling panel, cell-based, JC-1 fluorescence, 24 h, 100 nL compound (AID 1169); details: RPMI8226 myeloma, JC-1 mitochondrial potential fluorescence, higher = more signal
[9] = basal MM1S mitochondrial membrane potential changes, profiling panel, cell-based, JC-1 fluorescence, 24 h, 100 nL compound (AID 1170); details: higher = more signal
[10] = A549 lung cancer cell viability effects, profiling panel, resazurin fluorescence, 24 h, PK04 Diversity Set (AID 1171); details: higher = more signal, called active from +8 up or from −8 down
Note: test concentration not given here.

Compound | z-score [1] | z-score [2] | z-score [3] | z-score [4] | z-score [5] | z-score [6] | z-score [7] | z-score [8] | z-score [9] | z-score [10]
COC(=O)[C@@]1(CCC(=O)OC(C)(C)C)N=C(c2ccc(OCCCO)cc2)O[C@H]1c1ccccc1 | -1.68 | 0.673 | -0.968 | -2.83 | -2.83 | -2.01 | -0.306 (inactive) | -1.1 | 0.558 | -1.8 (inactive)
CCCCN1CC=CC23O[C@@H]4C=CCCOC(=O)C4[C@H]2C(=O)N(CCCCCO)[C@@H]3C1=O (stereo not given in full) | 0.761 | 0.159 | 0.858 | 1.83 | 0.916 | 0.84 | 0.615 (inactive) | 0.117 | -0.832 | -0.318 (inactive)
CC(C)CN1C(=O)[C@@]2(c3ccc([N+](=O)[O-])cc3)CC(=O)N(C3CCCCC3)[C@@H]2c2ccc(CO)cc21 | -0.651 | 0.16 | -0.403 | 0.246 | 0.0529 | 0.0665 | -0.339 (inactive) | 0.603 | -0.214 | -0.881 (inactive)
COCCCNC(=O)[C@@H]1c2ccccc2C(=O)N(Cc2ccccc2)[C@H]1c1ccc(CO)cc1 | 0.273 | 0.803 | 0.601 | 0.239 | 0.437 | 1.1 | -0.0918 (inactive) | 0.163 | 0.282 | 0.45 (inactive)
COc1ccc([C@H]2C[C@H]3C(Br)=C[C@@]2(CO)C(=O)[C@]32CO2)cc1 | -0.0583 | -0.335 | -0.898 | -2.71 | -0.106 | -2.76 | 0.134 (inactive) | -0.401 | -1.09 | 0.417 (inactive)
NC(=O)[C@@]1(Cc2ccccc2)N=C(c2ccc(OCCCO)cc2)O[C@H]1c1ccccc1 | -0.611 | 0.422 | -0.373 | -0.13 | 0.0044 | -0.576 | 0.804 (inactive) | -0.318 | 0.577 | -0.0671 (inactive)
C=CCNC(=O)[C@H]1[C@@H]2C(=O)O[C@@H](c3ccccc3)[C@@H](c3ccccc3)N2[C@@H](c2ccc(OCCO)cc2)[C@]12C(=O)Nc1ccc(C#CCC(C(=O)OC)C(=O)OC)cc12 | -0.505 | 0.208 | 0.349 | -1.46 | -3.36 | -0.232 | 0.97 (inactive) | -0.817 | -1.12 | 0.149 (inactive)
CN(C)C(=O)[C@]1(Cc2ccccc2)N=C(c2ccc(OCCCO)cc2)O[C@@H]1c1ccccc1N=[N+]=[N-] | -0.279 | -0.336 | -0.987 | -3.2 | -4.26 | 1.43 | 2.9 (inactive) | -1.18 | -2.37 | -1.75 (inactive)
O=C(CS)NCCCCCNC(=O)[C@H]1C[C@H]2C(=O)NCC(=O)N2[C@H]1c1cccc(OCCO)c1 | 0.54 | 0.0451 | -0.203 | 0.304 | 0.111 | -0.342 | -0.0834 (inactive) | 0.127 | 0.112 | 0.768 (inactive)
CN1CCC(CCCO)=CC1c1cccs1 (stereo not given) | 0.251 | 0.335 | 0.369 | 0.277 | 0.0383 | -0.927 | -1.51 (inactive) | 0.247 | 0.00928 | -0.0596 (inactive)
C#CCOc1ccc(C[C@@H](C(=O)OC)N(CC#C)[C@@H](/C=C/C2CC2)[C@H](O)Cc2ccccc2)cc1 | -1.05 | -0.303 | -2.42 | -2.3 | -2.19 | -1.15 | -0.00867 (inactive) | -0.79 | -0.524 | 0.313 (inactive)
CCCCC(O)C1C=CC2C(=O)N(C)C(=O)C2N1N1CCCCC1 (stereo not given) | -1.19 | -0.579 | -0.267 | -0.73 | -0.173 | -1.59 | -0.686 (inactive) | 0.135 | -0.026 | -0.377 (inactive)
COc1ccc(C(=O)Nc2cccc(CN3C(=O)[C@]4(O[C@H](CCn5cc(CCO)nn5)[C@@H]([Si](C)(C)c5ccc(OC)cc5)[C@@H]4C)c4ccccc43)c2)cc1 | -3.46 | -0.42 | -4.63 | -2.47 | -4.35 | -2.18 | 1.51 (inactive) | -0.46 | -2.05 | -6 (inactive)
C=CCC(OC(C)=O)[C@@H]1[C@@H](N(Cc2ccc(-c3cccc(C(F)(F)F)c3)o2)C(=O)c2cccc3ccccc23)c2cc(OCCCO)ccc2N1C(=O)Cc1ccc2ccccc2c1 (stereo not given in full) | -0.285 | 0.784 | -0.0575 | -0.564 | -2.04 | 1.1 | -0.62 (inactive) | -0.0209 | -0.0374 | -0.0845 (inactive)
O=C1C2C=CC(C(O)c3ccc4c(c3)OCO4)N(Nc3ccc([N+](=O)[O-])cc3)C2C(=O)N1c1ccccc1 (stereo not given) | -0.649 | -1.09 | 0.199 | 0.259 | -0.169 | -0.941 | -0.856 (inactive) | 0.575 | -0.77 | -0.0894 (inactive)
[N-]=[N+]=NCc1ccccc1C[C@@]1(C(=O)NCC(O)CO)N=C(c2ccc(OCCCO)cc2)O[C@@H]1c1ccccc1 (stereo not given in full) | -1.64 | 0.195 | -3.17 | -3.22 | -1.82 | -2.54 | 1.67 (inactive) | -1.12 | -0.123 | -1.01 (inactive)
NCCCCCNC(=O)[C@H]1C[C@H]2C(=O)N3CCC[C@H]3C(=O)N2[C@H]1c1ccc(O)cc1 | -0.246 | 0.339 | -0.0476 | -1.11 | -0.177 | -0.0181 | 0.0417 (inactive) | -0.398 | 0.286 | -0.166 (inactive)
O=C(NCc1ccccc1)[C@@H]1c2ccccc2C(=O)N(C2Cc3ccccc3C2)[C@H]1c1ccc(CO)cc1 | 0.365 | 0.363 | 0.291 | 0.0344 | -1.3 | 1.52 | -0.508 (inactive) | 0.0926 | 0.458 | 0.791 (inactive)
COC(=O)[C@@]1(Cc2ccccc2)[C@H]2c3cc(C(=O)N(C)C)n(CCc4c[nH]c5ccc(O)cc45)c3C[C@H]2CN1C(=O)c1ccccc1 | -0.206 | 0.389 | 1.22 | -0.988 | -0.235 | -1.3 | -0.215 (inactive) | -0.532 | -1.57 | 0.349 (inactive)
C=C(CCCC)/C(=C/C[C@@H](OC(C)=O)c1ccccc1OCCO)c1cc(C(=O)OC)ccc1OC | 1.83 | 0.109 | 0.741 | -2.54 | -0.354 | 1.75 | 0.478 (inactive) | -0.118 | 0.234 | 0.873 (inactive)
CCOC(=O)C[C@H]1[C@H](OC(=O)c2ccc(-c3ccccc3)cc2)[C@@H](NC(=O)c2ccccc2)c2cc(OCCCO)ccc2N1C(=O)c1ccc2ccccc2n1 | -0.208 | -0.0559 | 0.261 | -0.936 | -0.617 | 0.0102 | -0.811 (inactive) | 0.939 | -0.386 | -0.264 (inactive)
N#Cc1ccc(C(O)C2C=CC3C(=O)N(c4ccccc4)C(=O)C3N2Nc2ccccc2F)cc1 (stereo not given) | 0.545 | -1.05 | -0.245 | 0.755 | -0.406 | -0.776 | -0.872 (inactive) | 0.585 | -0.0841 | 0.0801 (inactive)
O=C1OCCC=C[C@H]2OC34C=CCN(Cn5nnc6ccccc65)C(=O)[C@H]3N(CCO)C(=O)[C@@H]4C12 (stereo not given in full) | -0.679 | 0.432 | -0.556 | 0.897 | -1.08 | -0.298 | 0.756 (inactive) | 0.42 | -0.0431 | 0.293 (inactive)
CCCNC(=O)[C@@H]1c2ccccc2C(=O)N(Cc2ccccc2OC)[C@H]1c1ccc(CO)cc1 | 2.28 | -0.272 | 1.52 | 0.513 | 0.349 | 1.67 | 0.776 (inactive) | 0.182 | -0.565 | -0.0906 (inactive)
CCCC(=O)N(CCc1c[nH]c2ccccc12)[C@@H]1CC(C(=O)NCCO)=C[C@H](Oc2c(I)cc(CO)cc2OC)[C@H]1O | 0.0593 | -0.0939 | 0.0635 | 0.704 | 0.0598 | 0.149 | -0.937 (inactive) | -0.178 | -1.49 | -0.558 (inactive)
C=C(C)[C@@H]1CC=C(C(O)C2C=CC3C(=O)NC(=O)C3N2Nc2ccc(Cl)cc2Cl)CC1 (stereo not given in full) | -3.8 | 0.641 | -3.88 | -3.71 | -3.89 | -3.7 | -0.432 (inactive) | -0.934 | -0.944 | -2.76 (inactive)
[N-]=[N+]=NCc1ccccc1[C@@H]1OC(c2ccc(OCCCO)cc2)=N[C@]1(CCS(=O)(=O)c1ccccc1)C(=O)N1CCOCC1 | 0.761 | 1.96 | 0.502 | 0.191 | -1.6 | 2.29 | 0.78 (inactive) | -0.356 | -0.412 | 0.218 (inactive)
CC(C)Cc1ccc(CN2CC[C@@H](N)C2)cc1 | -0.336 | 0.202 | -0.375 | -3.15 | -1.65 | 2.5 | -0.559 (inactive) | -0.502 | -2.86 | 3.36 (inactive)
COc1ccc(NN2C(C(O)c3ccc(N(C)C)cc3)C=CC3C(=O)N(C4CCCCC4)C(=O)C32)cc1 (stereo not given) | -0.441 | -1.13 | -0.173 | 0.0375 | -0.136 | -0.134 | -0.771 (inactive) | 0.651 | -1.63 | 0.19 (inactive)
COCC(=C=CC[C@H](O)c1cccc(OCCO)c1)CCO | -0.243 | -0.214 | -0.909 | 0.269 | 0.256 | -0.206 | 0.244 (inactive) | -0.574 | -0.451 | 0.614 (inactive)
